A selection: hits, their analogues and other compounds. The true share with any hit is near 1.6%.
GFP derepression: derepresses silenced GFP locus in mouse C127i cells | Potency, µM (top dose mostly 46.1 µM) | AID 597 | mouse C127i GFP locus derepression, cytometry, 30 h | actives 0.09% (n = 68,000)
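Locus derepression in mouse mammary C127i cells whose integrated CMV-GFP reporter is normally silent; GFP expression after 30 h compound treatment was quantified by counting fluorescent cells.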
p53ts 32C tox: p53ts cell cytotoxicity, permissive temperature; AID 924; H1299-p53A138V at 32C, ATP luminescence viability, 24 h; actives 0.93% (n = 130,000); Potency, µM (titrated, usually from 46.1 µM), usual class: cytotoxic; also: nearly all actives have a fitted effect of over 55% in size
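H1299-p53 A138V cells (temperature-sensitive p53) exposed 24 h to up to 46 uM compound at 32C, where p53 is wild-type in conformation. Viability read as ATP luminescence and normalised to DMSO and 100 uM tamoxifen. AC50 fitted with the Hill equation.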
HBB splicing: alters splicing of the hemoglobin beta chain; HBB splicing reporter cell assay, activation; EGFP reporter with mutant IVS2-654 intron; response scale: normalised to 500 nM splice-correcting PNA; Potency, µM (doses to about 46.1 µM), actives largely listed as activators; actives 0.06% (n = 65,000)
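HeLa cells stably expressing EGFP interrupted by mutant beta-globin intron 2 (IVS2-654), 500/well in 2% FCS. Treated with compound for 2 days at 37C. Splicing correction scored as total well GFP intensity (488 nm excitation, 500-520 nm emission); 500 nM antisense PNA served as control.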
Ub-GFP proteasome: ubiquitin-GFP accumulation via proteasome inhibition; Ubiquitin-GFP reporter cells, proteasome inhibition, GFP fluorescence; response scale: untreated = 0%, 10 µM MG-132 = 100%; Potency, µM (titrated, usually from 45.9 µM), hits mostly activators; 67,000 tested, under 10 active; AID 526; active = well fitted activation curve with a large enough effect, not every such curve was filed as active; inconclusive = small, poorly fitted or top-dose-only effect, or another doubt; inactive = no such curve, though single readings can be large or run the other way
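U2OS cells expressing ubiquitin(G76V)-GFP, seeded overnight in 0.5% FBS medium, then treated 4 hr at 37 C across 46 uM to 2.9 nM. GFP-positive cells counted by laser cytometry (488 ex/515 em); %activity scaled between basal and 10 uM MG-132.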
p53ts 39C tox: cytotoxicity in p53ts cells at nonpermissive temperature; H1299-p53A138V viability at 39C, ATP luminescence, 24 h; Potency, µM (top dose mostly 46.1 µM), actives largely listed as cytotoxic; actives 1.5% (n = 130,000); also: nearly all actives have a fitted effect of over 55% in size
Peg3 imprint: genomic imprint erasure induction; mouse ES Peg3-LacZ reporter, beta-gal luminescence, 40 h; Potency, µM (series often up to 60.7 µM), usual class: activators; actives 0.02% (n = 110,000)
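Each well holds 300 Peg3LacZ-Neo (maternal) female ES cells incubated 40 h at 37C, 5% CO2. LacZ is measured by BetaGlo luminescence, with AC50 and maximum efficacy derived from dose-response curves.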
Hits are given with their value; - = inactive; ? = inconclusive; . = no result given; ! = not active in a repeat; [ ] = dose if it differs, or a comment. Unless noted, calls follow the shape of the dose curve; as a rule, active = well fitted curve in the direction sought with a large enough effect; inconclusive = small, poorly fitted or top-dose-only effect, or another doubt; inactive = no such curve, though single readings can be large; an effect the other way counts as inactive or inconclusive.

SMILES | GFP derepression | p53ts 32C tox | HBB splicing | Ub-GFP proteasome | p53ts 39C tox | Peg3 imprint
COc1ccc(NC(=O)Cn2c(=O)n(-c3ccccc3)c(=O)c3ccc(C(=O)NCc4ccc5c(c4)OCO5)cc32)cc1 | . | ? | . | . | - | -[10.9 µM]
Cc1ccc(/C=C/c2nc3ccccc3n2S(=O)(=O)c2cccc(Cl)c2)cc1 | . | 3.16µM | . | . | 3.16µM | -[10.9 µM]
CN(C)c1ccc(Nc2nc(-c3cccnc3)cs2)cc1 | - | 3.2µM | -[0.0738 µM] | ? | 3.2µM | -
COc1ccc(/C=C\C(=O)Nc2ccccc2C(=O)O)cc1OC | - | 16µM | - | - | 13µM | -
O=C(Nc1ccc(C(F)(F)F)cc1)c1cc(S(=O)(=O)NC2CCCCCC2)ccc1F | . | - | . | . | ? | -[10.9 µM]
O=C1CSC(c2cccnc2)N1C1CCCCC1 (stereo not given) | - | - | - | - | - | -
O=C(NCCCN1CCOCC1)c1ccc2c(c1)N(Cc1cccc(Cl)c1)C(=O)c1ccccc1S2 | . | - | . | . | - | -[10.9 µM]
Fc1ccc(-c2nnc(NC3=NCCCCC3)o2)cc1 | - | 4µM | - | - | 4µM | -
N#C/C(=C\c1ccc(Sc2ccc(Cl)cc2)o1)c1nc2ccccc2[nH]1 | . | . | . | . | - | .
COCn1c(-c2ccc(OC)cc2)nc2ccccc21 | . | 7.94µM | . | . | 11.2µM | .
O=C(COc1ccccc1C(=O)c1cnn(-c2ccccc2)c1)Nc1ccccc1 | . | 11µM | . | . | ? | .
Oc1c(CN2CCCCC2)cc(Br)c2cccnc12 | 3.16µM | - | - | - | 10µM | -
Cc1cc(C(=O)Cn2nnc3ccccc3c2=O)c(C)n1Cc1cccs1 | - | 15.8µM | - | - | 12.6µM | -
CCOC(=O)C(C)Oc1ccc2c(-c3cccc([N+](=O)[O-])c3)cc(=O)oc2c1 (stereo not given) | . | - | . | . | - | .
CCOc1ccc(-n2c(=O)[nH]cc(C(=O)N3CCc4ccccc43)c2=O)cc1 | - | - | - | - | - | -
Cc1ncsc1C(=O)Nc1nc2c(s1)CC(C)CC2 (stereo not given) | - | ? | . | - | 15.8µM | -
CCN(CC)c1ccc2cc(-c3nnc(-c4ccncc4)o3)c(=O)oc2c1 | 2µM | . | . | . | . | .
CCOC(=O)c1ccccc1NC(=O)N(Cc1ccc(C)cc1)Cc1cccn1-c1nnc(N2CCCC2=O)s1 | . | - | . | . | - | -[10.9 µM]
CCOC(=O)c1sc(NC(=O)c2ccc(C)o2)nc1C | - | 7.9µM | - | - | 7.9µM | -
CCS(=O)(=O)Nc1ccc(-c2cn3ccsc3n2)cc1 | . | ? | . | . | ? | -[10.9 µM]
Cc1ccc2c(=O)cc(C(=O)Nc3sc4c(c3C(=O)NCC3CCCO3)CCCC4)oc2c1 (stereo not given) | . | - | . | . | - | -[10.9 µM]
CCOc1ccc(/C=C/c2nc3ccccc3n2S(=O)(=O)c2cccc(Cl)c2)cc1 | . | 12.6µM | . | . | 10µM | -[10.9 µM]
CC(C)CC(=O)Nc1ccc(-c2cn3ccsc3n2)cc1 | - | 1µM | - | - | 1µM | -
CCOC(=O)c1ccc(NS(=O)(=O)c2ccc3c(c2)CCCN3C(C)=O)cc1 | - | - | - | - | - | -
N#Cc1cc(C(=O)c2ccccc2OCC(=O)Nc2ccccc2)cn(C2CCCCC2)c1=O | . | - | . | . | - | .
SMILES | GFP derepression | p53ts 32C tox | HBB splicing | Ub-GFP proteasome | p53ts 39C tox | Peg3 imprint
CCOc1cc(C#N)c(NC(=O)c2ccc(OC)c(S(=O)(=O)N3CCN(c4ccccc4)CC3)c2)cc1OCC | . | - | . | . | - | -[10.9 µM]
Cc1cccc(-n2c(SCC(=O)Nc3nonc3C)nnc2-c2ccoc2C)c1 | - | - | - | - | - | -
Cc1ccc2nc(-c3ccccc3)cn2c1 | - | 0.501µM | - | - | 0.631µM | -
COc1ccc(-n2c(=O)c3ccc(C(=O)NCc4ccc(C)cc4)cc3n(CC(=O)Nc3ccc(C)cc3)c2=O)cc1 | . | ? | . | . | 5µM | -[10.9 µM]
CN(C)c1ccc(-c2nc(-n3ccnc3)c3ccccc3n2)cc1 | -[9.22 µM] | 10µM | - | - | 12.6µM | -
O=C(CCCn1c(=O)c2sccc2n(Cc2cccc(Cl)c2)c1=O)NCc1ccc2c(c1)OCO2 | . | - | . | . | - | -[10.9 µM]
O=C(c1ccccc1)c1ccc(OCC(O)CN2CCOCC2)cc1 (stereo not given) | - | - | - | - | - | -
Cc1oc(-c2ccc(Cl)cc2)nc1CN1CCCC(C(=O)NCc2cccnc2)C1 (stereo not given) | - | - | - | - | - | -
Cc1ccc(Cl)cc1N1CCN(CCCNC(=O)c2nnc(Cc3cccc(Cl)c3)o2)CC1 | . | - | . | . | 12.6µM | -[10.9 µM]
CCN1CCN(c2cc(C)c3cc(NC(=O)c4cc(OC)c(OC)c(OC)c4)ccc3n2)CC1 | . | - | . | . | - | -[10.9 µM]
CSc1ccc(/C=C/c2nc3ccccc3n2S(=O)(=O)c2ccc(F)c(C)c2)cc1 | . | 7.94µM | . | . | 3.98µM | -[10.9 µM]
O=C(NCCCN1CCCCC1)c1[nH]c2ccccc2c1Sc1ccc(Cl)cc1 | . | - | . | . | - | -[10.9 µM]
CCOc1cc(S(=O)(=O)n2c(C)nc3ccccc32)ccc1F | - | - | - | - | - | -
C=C1C(=O)O[C@@H]2[C@@H]1CC/C(C)=C\CC[C@@]1(C)O[C@H]21 | - | 6.3µM! | - | - | 6.3µM! | -
O=C(Nc1cccc2ncccc12)c1cc2ccccc2o1 | - | - | - | - | - | -
CCn1nc(C)c(Oc2ccccc2O)c1C | - | - | . | - | - | .
Cc1ccc2nc(-c3ccc(SCC(=O)O)nc3)[nH]c2c1 | - | - | . | - | - | -
O=C(CSc1nc(-c2ccccc2)no1)N1CCN(c2ccccc2F)CC1 | . | - | . | . | - | -[10.9 µM]
C=C1C(=O)O[C@@H]2[C@H]3O[C@]3(C)CCC=C(C)CC[C@@H]12 | - | 13µM | . | - | 13µM | -
O=C(Nc1cc(Cl)cc(Cl)c1)c1ccc(F)c(S(=O)(=O)NC2CCCC2)c1 | . | ? | . | . | 13µM | -[10.9 µM]
O=C(CSc1nnc(Cc2ccccc2)o1)N1CCOCC1 | - | - | . | - | - | -
Cc1cccc(-c2nc(Cn3c(SCc4cccc(C(F)(F)F)c4)nc4ccncc43)c(C)o2)c1 | . | - | . | . | 10µM | -[10.9 µM]
CCC(C)Nc1ncnc2c1cnn2-c1ccc(F)cc1 (stereo not given) | . | ? | . | . | 7.94µM | -[10.9 µM]
COc1ccc(-c2cc(C(=O)Oc3ccc(C)c(C)c3)c3ccccc3n2)cc1 | . | - | . | . | - | -[10.9 µM]
CC1CCCCN1CCNC(=O)c1ccc(Cn2c(SCc3ccccc3)nc3cccnc32)cc1 (stereo not given) | . | 10µM | . | . | 10µM | -[10.9 µM]
Clc1ccc(CSc2nc3ncccc3[nH]2)cc1 | . | 12.6µM | . | . | 10µM | -[10.9 µM]
COc1cc(-c2nc3ccc(C)cn3c2Nc2ccc(Cl)cc2)ccc1O | . | - | . | . | 16µM | -[10.9 µM]
Cc1ccc(NC(=O)Cn2c(=O)n(-c3ccccc3)c(=O)c3ccc(C(=O)NCc4ccc5c(c4)OCO5)cc32)c(C)c1 | . | ? | . | . | 7.9µM | -[10.9 µM]
O=C(Cc1cc(=O)[nH]c(=O)[nH]1)N1CCC(Cc2ccccc2)CC1 | . | 10µM | - | - | ? | -
CCc1cc2c(=O)c(-c3ccc4c(c3)OCCO4)coc2cc1OC(=O)c1ccco1 | - | 5µM | - | - | 7.9µM | -
